Source: the supplement of paper PMC10933113
± gives the uncertainty stated by the source.

Each compound was assayed on THP-1 (assay: CD54 surface expression induction over DMSO control (% over DMSO); higher = stronger dendritic cell activation). Conditions: exposure time: 24 h.
Protocol: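 hCLAT-like CD54 and CD86 surface expression on THP1 cells after 24 h exposure at a single concentration (highest non-cytotoxic concentration, or 100-200 µM if not cytotoxic). Flow cytometry (iQue) was run on 5,000 live cells.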

| SMILES | CD54 surface expression induction |
| --- | --- |
| O=C1Nc2ccccc2C1(c1ccc(O)cc1)c1ccc(O)cc1 [Oxyphenisatin] (100 µM) | 15.6 ± 12 |
| CCN(CC)CCOc1ccc2c(c1)C(=O)c1cc(OCCN(CC)CC)ccc1-2 [Tilorone] (200 µM) | 79.8 ± 17 |
| Clc1nc(C(Cl)(Cl)Cl)c(Cl)c(Cl)c1Cl [2,3,4,5-Tetrachloro-6-(trichloromethyl)pyridine] (10 µM) | -4.98 ± 3.6 |
| O=C(NS(=O)(=O)/C=C/c1cccs1)c1ccc(F)cc1Br (200 µM) | 4.11 ± 1.7 |
| Cc1c(C)n(Cc2ccccc2)c2ccc(C(=O)OCCN(C)C)cc12 [Indocate] (200 µM) | 30.6 ± 5 |
| CC(C)(C)c1cc(O)c(C(C)(C)C)cc1O [2,5-Di-tert-butylbenzene-1,4-diol] (100 µM) | 38.2 ± 50 |
| CCCCCCCC/C=C\CCCCCCCC(=O)N(C)CC(=O)O [Oleyl sarcosine] (100 µM) | 6.04 ± 0.79 |
| CCCCCCC(C)O (stereo not drawn) [2-Octanol] (200 µM) | -1.7 ± 0.35 |
| CCCCCCCC(=O)Oc1c(Br)cc(C#N)cc1Br [Bromoxynil octanoate] (100 µM) | -3.81 ± 2.4 |
| NC(=S)NC(N)=S [2,4-Dithiobiuret] (200 µM) | 15.9 ± 2.6 |
| COc1ccc2cc(CCC(C)=O)ccc2c1 [Nabumetone] (100 µM) | -12.2 ± 1.2 |
| Clc1ccc(C(Cn2ccnc2)OCc2ccc(Sc3ccccc3)cc2)c(Cl)c1 (stereo not drawn) [Fenticonazole nitrate] (100 µM) | 21.1 ± 8.7 |
| O=C1c2cccc(O)c2C(=O)c2c(O)cc(CO)cc21 [Aloe-emodin] (100 µM) | 24.6 ± 18 |
